Out of some 310,000 compounds screened, about 14,000 (4.5%) showed an effect of 50% or more. The effect is printed as a negative number. This is one part of a sample in which strong results are shown more often than they occur.
target: human ether-à-go-go-related gene (hERG) potassium channel (human, UniProt Q12809); assay: primary screen, population patch clamp on CHO cells stably expressing hERG; higher = less effect of the substance
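Also: peak tail current of the secondary pulse compared with the same well before compound.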

Chain of human ether-à-go-go-related gene (hERG) potassium channel (Q12809 whole entry, looked up): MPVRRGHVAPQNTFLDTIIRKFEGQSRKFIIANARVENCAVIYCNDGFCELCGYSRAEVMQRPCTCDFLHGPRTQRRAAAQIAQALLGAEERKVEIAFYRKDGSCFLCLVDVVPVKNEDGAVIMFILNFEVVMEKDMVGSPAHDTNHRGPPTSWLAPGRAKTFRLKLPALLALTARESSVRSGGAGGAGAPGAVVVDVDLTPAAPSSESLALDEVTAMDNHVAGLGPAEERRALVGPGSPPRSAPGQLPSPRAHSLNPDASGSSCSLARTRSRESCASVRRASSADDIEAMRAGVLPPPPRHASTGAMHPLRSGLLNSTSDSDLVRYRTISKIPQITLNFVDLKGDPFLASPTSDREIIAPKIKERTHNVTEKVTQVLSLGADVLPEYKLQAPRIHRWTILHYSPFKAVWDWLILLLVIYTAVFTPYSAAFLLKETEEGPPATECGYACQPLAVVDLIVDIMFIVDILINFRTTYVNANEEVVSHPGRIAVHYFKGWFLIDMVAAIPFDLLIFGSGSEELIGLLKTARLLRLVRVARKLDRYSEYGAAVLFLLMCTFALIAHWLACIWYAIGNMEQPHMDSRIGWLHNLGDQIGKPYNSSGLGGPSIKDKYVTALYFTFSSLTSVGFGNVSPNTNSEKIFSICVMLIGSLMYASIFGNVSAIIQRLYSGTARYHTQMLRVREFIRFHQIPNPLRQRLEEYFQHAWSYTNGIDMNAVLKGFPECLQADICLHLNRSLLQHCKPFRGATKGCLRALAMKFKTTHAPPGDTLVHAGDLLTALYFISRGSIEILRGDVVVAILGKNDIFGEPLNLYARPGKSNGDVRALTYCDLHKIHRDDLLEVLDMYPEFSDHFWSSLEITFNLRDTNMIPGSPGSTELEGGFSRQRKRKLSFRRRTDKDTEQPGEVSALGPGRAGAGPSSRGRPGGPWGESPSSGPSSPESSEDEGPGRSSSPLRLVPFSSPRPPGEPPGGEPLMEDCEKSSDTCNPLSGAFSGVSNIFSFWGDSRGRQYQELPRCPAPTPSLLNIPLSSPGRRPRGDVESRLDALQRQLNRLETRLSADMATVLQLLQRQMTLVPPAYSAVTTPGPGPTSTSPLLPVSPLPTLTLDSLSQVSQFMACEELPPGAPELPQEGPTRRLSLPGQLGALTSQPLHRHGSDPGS

| Structure (SMILES) | hERG current change (%, negative = inhibition) at 10uM |
| --- | --- |
| O=C(CN1CCOCC1)N/N=C/c1ccc(-c2ccc(C(=O)O)cc2)o1 | -12% |
| COc1ccc(CCN2CC(C(=O)NC3CCCCC3)CC2=O)cc1OC (stereo not drawn) | 10.2% |
| On1c(-c2ccc(Cl)cc2)nc2ccccc21 | 13.9% |
| CCOc1ccc(N(CC(=O)NCCSCc2ccc(Cl)cc2)S(C)(=O)=O)cc1 | 4.71% |
| CCc1cc(C(=O)N2CCN(c3ccccn3)CC2)sc1C | -3.12% |
| CCn1c(=O)cc(OCC(=O)NCCC(C)C)c2ccccc21 | 0.0582% |
| CCN(CC)S(=O)(=O)c1ccc(F)c(C(=O)OC2CC(C)OC2=O)c1 (stereo not drawn) | -2.4% |
| COc1cc2c(cc1OC)C(c1ccc(Br)cc1)N(C(=O)c1ccccc1C(=O)O)CC2 (stereo not drawn) | 9.72% |
| Cc1ccc(C)c(-n2c(SCC(=O)Nc3nonc3C)nnc2-c2ccoc2C)c1 | -61.2% |
| Cc1nnc2ccc(N3CCCC3)nn12 | 6.22% |
| COc1cc2cc(CN(Cc3cccnc3)C(=O)Nc3ccccc3)c(=O)[nH]c2cc1OC | -21.8% |
| CC(C)N(Cc1nnc(-c2ccccc2Br)o1)C(=O)c1cc(Cl)nc2ccccc12 | -24.9% |
| Cc1ccc(C(=O)c2c3ccc(C(F)(F)F)cc3[n+]([O-])n2CCC[NH3+])cc1.O=C([O-])C(F)(F)F | -75% |
| Cc1csc(SCC(=O)NC23CC4CC(CC(C4)C2)C3)n1 | -20.5% |
| COc1ccc(-n2c(CNCCc3ccc(C)cc3)nc3ccccc3c2=O)cc1 | -32.8% |
| CC(C)=C(NC(=O)c1ccccc1Br)C(=O)NCCc1nc2ccccc2[nH]1 | 3.68% |
| Cc1cc(OCC(=O)NCCCn2ccnc2)c2c(C)c(C)c(=O)oc2c1 | -63.6% |
| Cc1cccc2cc3c(NC(=O)CC(C)C)nn(C)c3nc12 | 10.2% |
| COc1ccc(N2CCN(CC(=O)N3N=CCC3c3ccccc3)CC2)cc1 (stereo not drawn) | -2.49% |
| Cc1cccc(-n2c(C)cc(C)c(C#N)c2=O)c1 | 7.18% |
| CCN(CC)CCCN=C1N[C@@H](c2ccccc2)C(C(=O)OC)=C(C)N1CC | 14.6% |

| Structure (SMILES) | hERG current change (%, negative = inhibition) at 10uM |
| --- | --- |
| COc1ccc(CCn2c(=N)c(C(=O)NCC3CCCO3)cc3c(=O)n4ccccc4nc32)cc1 (stereo not drawn) | -77.9% |
| CCOc1ccc(C(=O)Nc2ccc3nc(N4CCN(CC)CC4)cc(C)c3c2)cc1 | -23% |
| CCc1cc(=O)[nH]c(SCC(=O)Nc2cc(C)on2)n1 | -4.55% |
| CC(C)CN1CCN(Cc2cccn2-c2ccc(Cl)cn2)CC1CCO (stereo not drawn) | -64.6% |
| O=C(COc1ccccc1)NC1CCCc2ccccc21 (stereo not drawn) | -19.3% |
| Cc1ccc(NC(=S)N2CCN(Cc3ccc4c(c3)OCO4)CC2)c(C)c1 | -1.01% |
| Cc1cccc(N=C2NC(=O)/C(=C/c3cccs3)S2)c1 | 11.9% |
| Cc1ccc(S(=O)(=O)N/N=C/c2cn(C)nc2C)cc1 | -2.68% |
| CCOc1ccc(S(=O)(=O)N2CCc3ccccc3C2)cc1 | 9.5% |
| CCOC(=O)C1CCCN(CC(=O)Nc2c(C(=O)OC)[nH]c3ccccc23)C1 (stereo not drawn) | -25.2% |
| O=C(NCc1ccc(F)cc1)N[C@@H](Cc1ccccc1)C(=O)O | 7.44% |
| CCOc1ccccc1N1CCN(C(=O)CNC(=O)c2ccccc2F)CC1 | -51.1% |
| Clc1ccc(COc2ccccn2)cc1Cl | -6.01% |
| COc1cc(OC)cc(OC(=O)c2cccc(S(=O)(=O)N3CCN(C)CC3)c2)c1 | -14.1% |
| O=C(c1c(F)cccc1F)N1CCN(CCOc2ccccc2)CC1 | -8.2% |
| CCCC(=O)Nc1cccc(C(=O)Nc2ccccc2OCC)c1 | -14.7% |
| COc1cc(CNCCNC(=O)c2nonc2N)ccc1OCc1ccc(Cl)nc1.Cl | -56.4% |
| Cn1c(=O)n(Cc2ccco2)c(=N)c2c3c(sc21)CCC3 | -64.8% |
| Fc1ccc(C2c3cccn3CCN2C(=S)Nc2cccc(Br)c2)cc1 (stereo not drawn) | 19.4% |
| Cc1ccccc1C(OCCN(C)C)C1CCCCC1.O=C(O)C(=O)O (stereo not drawn) | -16.3% |
| CCOC(=O)CNS(=O)(=O)CCN1C(=O)c2ccccc2C1=O | 1.65% |

| Structure (SMILES) | hERG current change (%, negative = inhibition) at 10uM |
| --- | --- |
| O=C(Nc1ccccc1Cl)c1ccc2c(=O)n3c(nc2c1)CCC3 | -6.14% |
| O=C(CSc1n[nH]c(-c2ccco2)n1)Nc1ccccc1 | -20.4% |
| Cl.OC(COc1ccccc1)CN1CCC(Cc2ccccc2)CC1 (stereo not drawn) | -79.3% |
| O=C(CCN1CCN(C(c2ccccc2)c2ccccc2)CC1)N/N=C/c1ccc(O)cc1O | -53.1% |
| COc1ccccc1NS(=O)(=O)c1cccc(C(=O)NCC2(N(C)C)CCCCC2)c1 | -22.2% |
| Cc1cc(NC(=O)c2ccc(F)cc2)n(-c2ccccc2)n1 | -80.2% |
| O=C(CSc1ccc2nnc(-c3cccs3)n2n1)N1CCCC1 | -43.4% |
| Cc1c(C)c2ccc(OCC(=O)N3CCC(C(=O)O)CC3)cc2oc1=O | -6.41% |
| COc1ccccc1CN(C)C(=O)C(c1ccccc1)c1ccccc1 | -2.32% |
| COc1ccc(/C=C/C(=O)NCc2cn(C)nc2C)cc1COc1ccc(Br)cc1 | 7.33% |
| Br.Cn1c(=N)n(CC(=O)c2ccc(Br)s2)c2ccccc21 | -6.86% |
| COc1ccccc1C1SCCN1C(=O)c1ccc([N+](=O)[O-])cc1 (stereo not drawn) | -38.7% |
| O=c1oc2c3c4c(cc2c2c1CCC2)OCCN4CCC3 | -0.13% |
| O=C(Nc1ccc(OC(F)F)c(Cl)c1)c1cccc(OC(F)F)c1 | -61.7% |
| O=c1[nH]c2cc3c(cc2cc1CN(CCO)S(=O)(=O)c1ccccc1)OCCO3 | -19% |
| C=CCC1(CC=C)CCCN1C(=O)C1CCC(=O)N(CCc2ccc(OC)cc2)C1 (stereo not drawn) | -18.6% |
| CC(C)(C)NC(=O)NC(=O)CSc1nnc2ccccn12 | -2.98% |
| O=C(NCCCN1CCCC1)c1ccc(CS(=O)(=O)c2ccc(Br)cc2)o1 | -16.7% |
| Cc1ccc(-n2ncc3c2CCCC3NC(=O)c2csnn2)cc1C (stereo not drawn) | -33.2% |
| Cc1ccc2cc(C#N)c(N3CCCN(C(=O)c4cnccn4)CC3)nc2c1 | -42.4% |
| CCN1CCN(C(=O)c2cc3cc([N+](=O)[O-])ccc3oc2=O)CC1 | -14.4% |

| Structure (SMILES) | hERG current change (%, negative = inhibition) at 10uM |
| --- | --- |
| Cc1cnc(C(=O)N2CCc3c([nH]c4ccccc34)C2c2ccc(F)cc2)cn1 (stereo not drawn) | -39.8% |
| CC1=CC(C)(C)N(C(=O)CCl)c2ccccc21 | -39.7% |
| Nc1ccccc1NC(=O)c1ccccc1 | 2.34% |
| COc1cc(NC(=O)CCc2nnc3ccc(N4CCN(c5cccc(OC)c5)CC4)nn23)cc(OC)c1 | 7.07% |
| O=C(Nc1cccnc1)Nc1cc(Cl)cc(Cl)c1 | 6.81% |
| CN(C)CCCNc1c2ccccc2nc2ccccc12 | -28.8% |
| O=C(CCCn1c(=O)c2ccccc2n(Cc2cccc(F)c2)c1=O)NC1CCN(Cc2ccccc2)CC1 | -68.6% |
| CCCCCCNS(=O)(=O)c1ccc(Cl)s1 | -12.9% |
| COc1ccc(NC(=O)c2ccc(COCC(F)(F)C(F)F)cc2)cc1OC | 7.39% |
| COc1cccc(NC(=O)c2nnn(CC(=O)Nc3cc(C)cc(C)c3)c2N)c1 | 13.5% |
| C=CCOc1ccccc1CNc1ccccc1C | -15.7% |
| COc1cc(O)c(NC(C)=O)c2nonc12 | 11.2% |
| Cc1cccc(C(=O)N2CCCN(C(=O)c3cccc(C)c3)CC2)c1 | -0.26% |
| N#Cc1ccc2ccn(CC(=O)NCc3ccccc3)c2c1 | -1.22% |
| Cc1ccc(C2=NN(CCC(=O)NCCCN3CCOCC3)C(=O)CC2)cc1 | -52.3% |
| Cc1ccc(C(=O)N2CCC3(CC2)NCCc2[nH]cnc23)cc1 | -53.9% |
| Cc1ccc2nc(N3CCN(C(=O)c4cccs4)CC3)c(C#N)cc2c1 | -76.9% |
| Fc1cccc(C2CCCCN2Cc2nc(C3CC3)no2)c1 (stereo not drawn) | 13.3% |

— paper PMC4336329 (PLoS ONE, 2015)
